Screening results deposited in PubChem by several laboratories.
sEH inhibitor: soluble epoxide hydrolase (human) inhibition; P34913; recombinant human sEH enzymatic activity assay; inhibition, % at 2 µM; 91,000 compounds, 0.34% hits; in the data active = inhibition above about 80%
Target sequence (P34913 whole entry, looked up): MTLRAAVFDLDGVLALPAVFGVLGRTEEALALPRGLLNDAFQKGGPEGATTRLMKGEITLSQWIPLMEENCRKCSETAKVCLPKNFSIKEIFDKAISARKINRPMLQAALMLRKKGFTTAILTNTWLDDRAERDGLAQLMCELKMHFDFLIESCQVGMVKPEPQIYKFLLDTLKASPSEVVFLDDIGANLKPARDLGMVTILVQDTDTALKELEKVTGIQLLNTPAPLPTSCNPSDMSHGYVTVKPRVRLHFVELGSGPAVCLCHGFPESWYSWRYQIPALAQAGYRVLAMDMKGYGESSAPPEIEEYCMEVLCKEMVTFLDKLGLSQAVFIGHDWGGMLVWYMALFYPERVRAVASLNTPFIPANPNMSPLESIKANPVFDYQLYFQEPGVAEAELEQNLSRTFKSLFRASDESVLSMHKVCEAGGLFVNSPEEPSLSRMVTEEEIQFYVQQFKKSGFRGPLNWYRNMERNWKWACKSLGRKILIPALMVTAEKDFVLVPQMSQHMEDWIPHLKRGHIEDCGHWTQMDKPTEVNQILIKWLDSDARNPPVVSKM
CYP2C9 activ: CYP2C9 (human) activation; P11712; recombinant CYP2C9, luciferin-H conversion, luminescence; hits give high values; factor 1 = untreated enzyme, 0 = blocked; activation factor at 5 µM; 96,000 compounds, 1.4% hits; AID 1024;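 active = activation factor of 2 or more for CYP2C9 at a 5 µM dose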;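 also: 0 = sulfaphenazole-blocked wells and 1 = vehicle-only wells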
CYP2C19 act: activators of human cytochrome P450 2C19 | P33261 | recombinant CYP2C19, luciferin-H EGE luminescence; hits give high values; 0 = fully inhibited enzyme, 1 = untreated enzyme | activation factor at 5 µM | 96,000 tested, under 10 active | AID 1025;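 active = activation factor of at least 2 at 5 µM in the primary screen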;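 also: 0 = wells with 2.5 mM tranylcypromine and 1 = vehicle-only wells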
CYP2C9 inh: inhibitors of human CYP2C9; P11712; CYP2C9 Supersomes, luciferin-H conversion, luminescence; inhibition, % at 5 µM; 96,000 compounds, 20% hits; AID 777;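 active = blocking of liver enzyme CYP2C9 beyond about 50% at 5 µM, limit read from the data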
sEH act: activators of human soluble epoxide hydrolase; 91,000 compounds, 0.04% hits; activation, % at 2 µM; AID 717; purified human sEH enzymatic activity, activator screen; P34913; in the data active = activation above about 37%
CYP2C19 inh: blocks human cytochrome P450 2C19 | CYP2C19 Supersomes, luciferin-H EGE luminescence, 30 min | inhibition, % at 5 µM | 96,000 compounds, 21% hits | AID 778;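 active = CYP2C19 inhibition above a set limit at 5 µM in the primary screen, cut at about 50% in these data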;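 also: plate controls were negative control wells for no effect and 2.5 mM tranylcypromine positive control for full effect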
Numbers without * were called inactive; x = no result shown. Sampled rows, rich in hits. Any-hit rate of the full collection: about 27%.

SMILES	sEH inhibitor	CYP2C9 activ	CYP2C19 act	CYP2C9 inh	sEH act	CYP2C19 inh
Cc1sc(/N=C/c2ccccc2O)c(C#N)c1C	-12.9	1	0.7	1.4	10.4	27.1
Cc1ccc(OC(=O)C(F)(F)F)c2c1NCCC2	-0.5	0.9	0.6	14.8	2.0	35.9
C=CCC(C(=O)OC)(C(=O)OC)c1ccc([N+](=O)[O-])cn1	-5.2	0.9	0.7	10.3	5.9	29.3
c1ccc2c(c1)ncn2CCC1CCCCC1	6.1	0.4	0.1	58.0*	-6.1	92.2*
COC(=O)C1=NN(c2ccc(C)cc2)C2(S1)SC(C(C)=O)=C(C)N2c1ccccc1 (stereo unspecified)	-22.5	0.4	0.4	59.2*	25.0	58.1*
Cc1ccc(S(=O)(=O)NC2CCCC2)cc1C	5.7	1.6	0.7	-57.2	-2.9	29.8
CCC(=O)Nc1cccc(NC(=O)CSc2nnnn2Cc2ccccc2)c1	-17.1	0.5	0.6	53.3*	15.6	44.1
O=C(c1cccc(C(F)(F)F)c1)N1CCN(c2cc(=O)[nH]nc2-c2ccccc2)CC1	-9.9	0.9	1.1	11.0	12.6	-7.1
O=C(CN1CCN(c2ccc(F)cc2)CC1)c1ccc2c(c1)OCO2	8.4	0.7	0.7	31.2	-6.5	33.0
c1ccc2c(CCNc3ncnc4nc[nH]c34)cccc2c1	12.8	x	x	x	-10.7	x
Cc1c2c([n+]3n1CCC3)CC(C)(C)CC2=O	x	1.2	1.2	-15.5	x	-20.3
CN(C)C(=O)Cn1cnc2c(cnn2-c2ccccc2Cl)c1=O	3.8	1	0.9	0.0	-5.1	7.2
COc1ccc(-n2c(SCC(=O)NC3CCCCC3)nc3ccsc3c2=O)cc1	37.3	1.1	1.1	-7.0	-35.5	-9.4
O=C(COC(=O)Cc1ccsc1)NC1CCCCCC1	8.8	1.1	0.3	-10.9	-8.8	73.8*
CN(C(=O)CSc1nc2c(c(=O)[nH]1)CCCC2)C1CCCCC1	-1.3	0.3	0.8	69.3*	1.3	21.8
CSc1ccc2[nH]c(=O)cc(C)c2c1	-5.5	0.9	0.9	12.1	4.0	6.7
O=C(CN1C(=O)c2ccccc2S1(=O)=O)N1CCc2ccccc2C1	8.8	0.9	0.5	13.3	-10.6	54.7*
O=C(Nc1cccc(F)c1)c1ccccc1	-14.8	1	0.8	-2.2	14.1	16.9
Cc1csc2ncc(C(=O)Nc3ccc(C(F)(F)F)cc3)c(=O)n12	x	1.1	1.1	-9.1	x	-9.5
CCOC(=O)N1CCN(C(=O)CN(Cc2ccc(Cl)cc2)S(C)(=O)=O)CC1	11.6	0.8	0.5	17.6	-8.2	48.2
CCCOc1ccc2ccccc2c1/C=N/n1c(C)nnc1-n1nc(C)cc1C	1.9	0.8	0.2	18.0	-1.6	82.6*
COc1ccc(C(=O)COC(=O)CCCn2c(=O)oc3ccccc32)cc1	-6.0	x	x	x	4.2	x
CCC1(C)Cc2ccccc2-c2nc(NCCCO)n(-c3ccccc3)c(=O)c21 (stereo unspecified)	0.9	0.8	0.5	24.9	-3.5	51.1*
COc1ccc2c(c1)c(=O)oc1cc(OCC(=O)NC3CC3)ccc12	-4.2	0.8	0.4	15.3	4.5	59.5*
CC(C)(C)c1ccc(C(=O)CC(=O)c2cc(Cl)ccc2O)cc1	7.8	0.4	0.4	59.5*	-7.9	57.0*
SMILES	sEH inhibitor	CYP2C9 activ	CYP2C19 act	CYP2C9 inh	sEH act	CYP2C19 inh
COc1ccc(NC(=O)CSc2nc3c(c(=O)n2-c2ccc(F)cc2)SCC3)c(OC)c1	-7.0	0.2	0.3	79.6*	7.0	73.1*
CC(C)C(=O)N(Cc1cc2ccccc2[nH]c1=O)C(C)C	-11.5	1	1	2.1	10.0	-3.5
CCCCCn1c(=O)[nH]c2cc(C(=O)NCCc3ccc(OC)c(OC)c3)ccc2c1=O	67.9	0.3	0.4	70.4*	-68.7	58.9*
CCc1cc(-c2n[nH]c(=S)n2-c2cccc(C)c2)cs1	-9.6	0.7	0.4	31.1	11.8	63.3*
Cc1cc(C=O)c(C)n1-c1ccc(N2CCCC2)c([N+](=O)[O-])c1	1.0	0.6	0.3	43.6	-0.6	70.2*
Cn1nc(-c2ccccc2)c(CSc2ccccc2Cl)c1Cl	-15.5	0.8	0.6	24.2	12.3	36.3
COCCNC(=O)CN(c1cccc(OC)c1)S(=O)(=O)c1ccc(C)cc1	x	0.6	0.2	40.2	x	76.0*
CCCn1c(NCc2ccc(N(C)C)cc2)nc2ccccc21	13.8	0.8	0.1	23.7	-15.1	91.7*
COc1cc2ccccc2cc1-c1nnc(COc2ccccc2)o1	8.1	1.1	0.9	-14.2	-4.8	10.7
Cc1ccc(-n2c(=O)c3sccc3n(CC(=O)NCc3ccco3)c2=O)cc1F	-11.1	0.9	1.1	8.8	11.3	-5.2
CN(C(=O)c1cc2sccc2n1C)C1CCCCC1	12.0	0.8	0.3	21.4	-8.7	73.9*
CCCC(C)C(=O)Nc1nnc(C)s1 (stereo unspecified)	5.4	1.2	1	-17.8	-4.9	-1.0
CCOC(=O)c1cc2sccc2n1CC(=O)Nc1ccc(OC)cc1OC	10.1	0.3	0	68.4*	-7.4	99.1*
Cc1c(C)n(C(=O)CN2CCC(C)CC2)c2ccccc12	5.3	1.1	0.4	-6.9	-2.5	56.9*
O=C(CSCc1ccccc1Cl)N1CCN(c2ccccn2)CC1	0.3	0.2	0.1	85.0*	1.2	87.2*
O=C(C1CCCN(Cc2ccncc2)C1)N1CCc2ccccc2C1 (stereo unspecified)	x	0.3	0	66.8*	x	95.6*
O=C(c1csc2c1CCCC2)N1CCN(c2ccc(F)cc2)CC1	-2.5	x	x	x	3.0	x
CCC(C)c1ccc(NC(=O)c2cccs2)cc1 (stereo unspecified)	89.5*	0.6	0.7	36.2	-89.9	25.2
CC(C)(C)NC(=O)CN(C(=O)CNC(=O)c1cccs1)c1ccc2c(c1)OCCO2	13.2	0.2	0.9	80.2*	-11.6	14.4
O=C(O)CC(C(=O)Nc1ccc(Cl)c(Cl)c1)C1CCCO1 (stereo unspecified)	8.6	1.1	1	-10.0	-8.1	4.8
COC(=O)c1ccc(OCCOc2ccccc2)cc1	10.1	0.5	0.3	54.4*	-9.4	67.2*
CC(=O)c1cccc(NC(=O)Nc2cc3sccc3n2C)c1	x	0.7	1.1	32.6	x	-5.7
CCOC(=O)c1cc(CC)sc1N	-7.4	0.7	0.6	26.2	6.2	43.4
CCCn1cc(SCC(=O)NCc2ccc3c(c2)OCO3)c2ccccc21	22.2	0.6	0.7	41.9	-23.0	28.5
COCCOC(=O)C1=C(C)NC2=C(C(=O)CC(c3cccs3)C2)C1c1ccsc1 (stereo unspecified)	-17.2	0.4	0.4	59.6*	13.5	58.3*
COc1ccc(Oc2nc(C)cc(C)c2S(=O)(=O)c2ccc(C)cc2)cc1	-20.6	0.7	0.7	33.8	23.3	30.9
